pPAFAH FP inh – pPAFAH (human) enzyme inhibition. Q13093. recombinant pPAFAH, FP-rhodamine probe fluorescence polarization. inhibition, % at 3.39 µM. 330,000 compounds, 1.5% hits. AID 463082;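 active = inhibition above the mean inhibition across the screen plus 3 SD, cut at about 25% in these data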;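 also: inhibitors block binding of the rhodamine activity-based probe so polarization drops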
PP1 counter – counter-screen for PP5 inhibitors: inhibitors of human PP1-alpha. P62136. purified PP1alpha, OMFP fluorescence. inhibition, % at 6.7 µM. 320,000 compounds, 0.9% hits. AID 2235;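 active = inhibition above the mean inhibition of all tested compounds plus 3 SD, computed separately for each screening campaign, cut at about 15% in these data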
PAFAH1B2 inh – blocks human PAF acetylhydrolase 1b catalytic subunit 2 | P68402 | recombinant PAFAH1B2, FP-rhodamine activity probe, fluorescence polarization | inhibition, % at 3.39 µM | 340,000 compounds, 1.2% hits | AID 492953;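 active = inhibition above the mean of all tested compounds plus 3 SD, cut at about 24% in these data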
PAFAH1B3 FP inh – inhibitors of human PAFAH1B3; recombinant PAFAH1B3, FP-rhodamine probe, fluorescence polarization; inhibition, % at 3.39 µM; Q15102; 340,000 compounds, 0.28% hits;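 active = inhibition above the screen-wide average of all tested compounds plus 3 SD, cut at about 25% in these data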
PP5 primary – inhibitors of human protein phosphatase 5 (PP5); P53041; purified PP5c, OMFP substrate fluorescence; inhibition, % at 6.7 µM; 320,000 compounds, 0.18% hits; AID 1987;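 active = inhibition above the campaign's mean inhibition across all tested compounds plus 3 SD, cut at about 9.5% in these data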
Target sequence (P53041 whole entry, looked up): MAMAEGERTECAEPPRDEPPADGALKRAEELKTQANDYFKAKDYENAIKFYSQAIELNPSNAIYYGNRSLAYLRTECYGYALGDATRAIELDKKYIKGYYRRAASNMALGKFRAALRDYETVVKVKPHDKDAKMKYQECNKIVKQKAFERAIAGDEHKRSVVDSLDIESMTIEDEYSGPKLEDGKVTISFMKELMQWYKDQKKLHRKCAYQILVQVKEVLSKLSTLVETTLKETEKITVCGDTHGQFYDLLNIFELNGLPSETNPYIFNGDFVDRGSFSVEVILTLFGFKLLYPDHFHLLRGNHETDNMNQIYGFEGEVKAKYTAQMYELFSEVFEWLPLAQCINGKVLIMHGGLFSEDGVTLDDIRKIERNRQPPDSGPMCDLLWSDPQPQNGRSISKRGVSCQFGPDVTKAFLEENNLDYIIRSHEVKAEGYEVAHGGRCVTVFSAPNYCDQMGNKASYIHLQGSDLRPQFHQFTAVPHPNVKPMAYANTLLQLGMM
PAFAH2 FP inh – inhibitors of human PAFAH2; 340,000 compounds, 0.99% hits; Q99487; recombinant PAFAH2, FP-rhodamine activity probe, fluorescence polarization; inhibition, % at 3.39 µM;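 active = inhibition above the mean over all tested compounds plus 3 SD, cut at about 30% in these data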;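 also: inhibitors block probe labeling of enzyme so polarization drops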
PP1 confirm – human PP1 phosphatase inhibition, confirmation. shares compounds with PP1 counter. 1,900 compounds, 52% hits. inhibition, % at 6.7 µM. purified PP1alpha, OMFP substrate fluorescence;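 active = mean PP1 inhibition above a set limit taken from the earlier primary screen, cut at about 15% in these data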
PP5 counter – inhibits human PP5 phosphatase in PP1 counter-screen; shares compounds with PP1 counter; purified PP5c, OMFP fluorescence; inhibition, % at 6.7 µM; 1,900 compounds, 4% hits; AID 2360;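 active = mean PP5 inhibition over triplicate wells above about 9.5% taken from the earlier PP1 screen, limit read from the data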
Of the large screens only hits and unclear results are named; the others gave an inactive call (follow-up assays come after a bar, where shown). Only some compounds are listed: those with a hit (about 3.4% of all), similar ones and a draw of the others.

Cc1cccc(NC(=O)CNC(=O)COc2ccc(-c3ccc(C#N)cc3)cc2)c1C	PP1 counter 20 | PP1 confirm 18 | PP5 counter inactive
O=C(Nc1nc(-c2ccccc2)cs1)c1ccccc1NS(=O)(=O)c1ccc(F)cc1	PP1 counter 21.0 | PP1 confirm 21.4 | PP5 counter 12.7
COc1ccc(N2C(=O)C(Cl)=C(Nc3ccccc3O)C2=O)cc1	none
CCOc1ccccc1NC(=O)N1CCCC1C(=O)Nc1nnc(CC)s1 (stereo not drawn)	none
O=C(N/N=C/c1ccc([N+](=O)[O-])o1)c1cc(-c2ccc(-c3ccccc3)cc2)nc2ccccc12	PP1 counter 27 | PP1 confirm 29 | PP5 counter inactive
O=C(COc1ccccc1Cl)Nc1cc(Cl)ccc1O	none (no result: pPAFAH FP inh, PP1 counter, PP5 primary)
Cc1ccc(C(=O)N/C(=C/c2ccc(-c3cc(C(F)(F)F)ccc3Cl)o2)C(=O)NCc2cccnc2)cc1	PP1 counter 21.7 | PP1 confirm inactive | PP5 counter inactive
COc1ccc(NCc2nnc(SCC(=O)Nc3nc(-c4ccccc4)cs3)n2-c2ccccc2)cc1	PP1 counter 31.8 | PP1 confirm 26.5 | PP5 counter inactive
CCNc1nc(NCC)nc(C(=O)NN)n1	PP1 counter 23.9 | PP1 confirm inactive | PP5 counter inactive
Cc1cc(C(=O)CN2C(=O)C(=O)N(C3CCCC3)C2=O)c(C)n1CCc1ccc(F)cc1	PP1 counter 18 | PP1 confirm inactive | PP5 counter inactive
CC(C)C[C@H](NC(=O)c1[nH]cnc1C(=O)N[C@@H](Cc1ccccc1)C(=O)OCc1ccccc1)C(=O)OCc1ccccc1	none
Cc1c(/C=N/Nc2nc3ccccc3[nH]2)c2ccccc2n1C	none
Cc1ccc(CNC(=O)c2ccc(N3CCC4(CC3)CC(c3cccc(Br)c3)=NO4)c(NC(=O)c3c(Cl)cccc3Cl)c2)cc1	PP1 counter 21.3 | PP1 confirm inactive | PP5 counter inactive
COc1ccc(C(=O)Nc2ccc(N3CCCC3)cc2)cc1	PP1 counter 28.6 | PP1 confirm inactive | PP5 counter inactive
Cc1cc2oc(C(=O)Nc3ccc(S(=O)(=O)Nc4nccs4)cc3)cc(=O)c2cc1Cl	PP1 counter 39 | PP1 confirm 31 | PP5 counter inactive
CCC(C)Sc1cc(-c2nc3ccc(C)cn3c2NCc2ccccc2)ccc1OC (stereo not drawn)	PP1 counter 17.8 | PP1 confirm inactive | PP5 counter inactive
CCC(=O)N1CCN(CCN=CC2=C(O)CC(c3cccs3)CC2=O)CC1 (stereo not drawn)	none
O=C(O)c1ccc(COc2ccccc2/C=C2/NC(=O)N(c3cccc(Cl)c3)C2=O)cc1	PP1 counter 38 | PP1 confirm 35 | PP5 counter inactive
Cc1cccc(CCN2CCC(C(=O)c3ccc(NS(C)(=O)=O)cc3)CC2)n1	none (no result: PAFAH1B2 inh, PAFAH1B3 FP inh, PAFAH2 FP inh)
O=C1NCN(c2ccccc2)C12CCN(CCCC(c1ccc(F)cc1)c1ccc(F)cc1)CC2	PP1 counter 19 | PP1 confirm inactive | PP5 counter inactive
O=C1OC(Nc2ncccn2)c2ccccc21 (stereo not drawn)	none
S=c1[nH]nc(-c2cccnc2)n1-c1ccc2c(c1)OCCO2	PP1 counter 51.7 | PP1 confirm inactive | PP5 counter inactive
Cc1ccc(/C=C2\SC(=S)N(CCC(=O)Nc3cccnc3)C2=O)cc1	none
COc1cc([N+](=O)[O-])ccc1NC(=O)COC(=O)c1n[nH]c2ccccc12	none
COC(=O)CNC(=O)Cn1nc(C)c([N+](=O)[O-])c1C	none
C#CCOCCOCCOCCNc1nc(N2CCN(C(=O)CCCCCCCCCCNC(=O)[C@@H](CCSC)n3cc(CCO)nn3)CC2)nc(N2CCN(C(=O)CCCCCCCCCCNC(=O)[C@H]([C@@H](C)CC)n3cc(CCCCN=C(N)N)nn3)CC2)n1	PP1 counter 55.3 | PP1 confirm 49.3 | PP5 counter inactive
O=C(N=Nc1c(O)[nH]c2ccccc12)c1cc(-c2cccs2)[nH]n1	PP1 counter 17.8 | PP1 confirm 23.9 | PP5 counter inactive
CCc1nnc(NC(=O)CSc2sc3c(O)cc(=O)[nH]c3c2C#N)s1	pPAFAH FP inh 31.8, PP1 counter 18.1 | PP1 confirm inactive | PP5 counter inactive
COC(=O)c1sc(N)c(C(=O)OC)c1COC(=O)C1CC(=O)N(Cc2ccco2)C1 (stereo not drawn)	PP1 counter 17.9 | PP1 confirm inactive | PP5 counter inactive
C[C@]12C=CC(=O)C=C1CC[C@@H]1C2=CC[C@]2(C)[C@@H](C(=O)CN3CCN(c4cc(N5CCCC5)nc(N5CCCC5)n4)CC3)CC[C@@H]12	PP1 counter 26.0, PP5 primary 13.1 | PP1 confirm 50.0 | PP5 counter 25.1
Cc1ncsc1CCOC(=O)C1C2CC3CC(C2)CC1C3 (stereo not drawn)	none
COc1ccc(NC(=O)Nc2cc(NC(=O)Nc3ccc(OC)cc3)c(C)nc2C)cc1	PP1 counter 18.3 | PP1 confirm 21.1 | PP5 counter inactive
Cc1cc(NS(C)(=O)=O)c(=O)n(Cc2cccc(F)c2)c1	none (no result: pPAFAH FP inh, PP1 counter, PP5 primary)
Nc1nc(-c2ccccn2)nc(N)c1Cc1c(F)cccc1Cl	PP1 counter 27 | PP1 confirm 47 | PP5 counter inactive
Cc1ccc(C(=O)OCC(=O)c2ccc(S(=O)(=O)N3CCCCC3)cc2)o1	PP1 counter 66.1 | PP1 confirm inactive | PP5 counter inactive
CC(C)c1cc2c(c(O)c1O)[C@@]13CCCC(C)(C)C1CC2OC3=O (stereo partly drawn)	pPAFAH FP inh 30.1, PP1 counter 44.1, PAFAH1B2 inh 54.0, PAFAH2 FP inh 61.0 | PP1 confirm inactive | PP5 counter inactive
CC(=O)c1ccc(OCCOc2ccc(C#N)cc2)cc1	none
O=C(CCNC(=O)c1ccc(Br)cc1)Nc1cc(Cl)ccc1-n1cncn1	none
CCOc1cc(/C=N/Nc2cc(C)nc(-n3nc(C)cc3C)n2)ccc1O	PP1 counter 22.5 | PP1 confirm 22.1 | PP5 counter inactive
Cc1ccc(C2(C)NC(=O)N(CC(=O)Nc3ccc(N4CCOCC4)cc3N3CCOCC3)C2=O)cc1 (stereo not drawn)	none
CCOC(=O)N1CCN(C(=O)CSc2ccc(-c3cccnc3)nn2)CC1	none (no result: PAFAH1B2 inh, PAFAH1B3 FP inh, PAFAH2 FP inh)
O=C(c1ccc(S(=O)(=O)Nc2cccc(C(F)(F)F)c2)cc1)N1CCN(c2ccccc2O)CC1	none
Cc1ccc(NC(=O)CSc2nc(NS(=O)(=O)c3ccccc3)cc(=O)[nH]2)cc1	PP1 counter 21.7 | PP1 confirm inactive | PP5 counter inactive
O=[N+]([O-])c1ccc(NN=Cc2ccccc2O)nc1	none (no result: pPAFAH FP inh, PP1 counter, PP5 primary)
Cc1ccc(-c2nnc(SCC(=O)N/N=C/c3ccc(C)s3)n2-c2ccc(C)cc2)cc1	PP1 counter 20 | PP1 confirm inactive | PP5 counter inactive
CCO[C@H]1OC(C(=O)NC2CC2)=C[C@@H](c2ccc(Br)cc2)[C@@H]1CCCO	none
Cc1cc(Br)c2nc3c(c(C(=O)O)c2c1)CCCCC3	none
O=C(NC(=S)N1CCCC1)c1ccccc1	none
S=c1[nH]nc(COc2ccccc2)n1/N=C/c1ccccc1Br	none
O=C(O)c1cc(-c2ccc(Cl)cc2)n(-c2cccc(Cl)c2)n1	PP1 counter 50.3 | PP1 confirm 48.7 | PP5 counter inactive
COc1ccc(/C=N/Nc2cc(C)nc(-n3nc(C)cc3C)n2)c(OC)c1	PP1 counter 36.9 | PP1 confirm 47.7 | PP5 counter inactive

Screening data deposited in PubChem by The Scripps Research Institute Molecular Screening Center.
